# ± gives the standard deviation of the averaged measurements.
# Test system: firefly luciferase (FLuc)
# Test: residual bioluminescent signal relative to negative (DMSO) control; higher = less interference (more residual luciferase signal)
# Protocol: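 Purified luciferase (FLuc 10 nM + 10 uM D-luciferin; NLuc 10 pM + 10 uM furimazine; RLuc 50 pM + 2 uM coelenterazine) in 384-well plates; metal salt pre-incubated with enzyme 10 min at RT, substrate added and luminescence read after 10 min. Signal normalised to plate DMSO negative control (% N_VALUE = x/mean neg *100); triplicate wells at 0.01, 1 and 5 mM salt.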
# [1] = metal salt concentration 0.01 mM, HEPES conditions (100 mM HEPES, 5 mM MgSO4, 10 uM ATP, pH 7.5)
# [2] = metal salt concentration 0.01 mM, screening conditions (0.5 mM Tris, 50 mM glycine, 0.5 mM EDTA, 5 mM MgSO4, 10 uM ATP, pH 7.6)
# [3] = metal salt concentration 1 mM, HEPES conditions (100 mM HEPES, 5 mM MgSO4, 10 uM ATP, pH 7.5)
# [4] = metal salt concentration 1 mM, screening conditions (0.5 mM Tris, 50 mM glycine, 0.5 mM EDTA, 5 mM MgSO4, 10 uM ATP, pH 7.6)
# [5] = metal salt concentration 5 mM, HEPES conditions (100 mM HEPES, 5 mM MgSO4, 10 uM ATP, pH 7.5)
# [6] = metal salt concentration 5 mM, screening conditions (0.5 mM Tris, 50 mM glycine, 0.5 mM EDTA, 5 mM MgSO4, 10 uM ATP, pH 7.6)
Structure (SMILES),residual bioluminescent signal [1],residual bioluminescent signal [2],residual bioluminescent signal [3],residual bioluminescent signal [4],residual bioluminescent signal [5],residual bioluminescent signal [6]
O=S(=O)([O-])[O-].[Mn+2] [manganese(II) sulfate],85 ± 11%,82.6 ± 4.7%,80.6 ± 12%,77.1 ± 3.5%,79.4 ± 13%,57.4 ± 8.1%
O=C([O-])[O-].[Cs+].[Cs+] [caesium carbonate],85.2 ± 14%,93.8 ± 6.3%,91.6 ± 14%,103 ± 2.9%,79.4 ± 4.7%,56.2 ± 6.8%
O.O.O.O.O.O.O.O.O.O.O=S(=O)([O-])[O-].[Na+].[Na+] [sodium sulfate],81.9 ± 8.1%,73.4 ± 5.7%,51 ± 7.2%,70.4 ± 8.2%,20 ± 6.1%,51.1 ± 3.8%
O=S(=O)([O-])[O-].[Fe+2] [iron(II) sulfate],10.5 ± 3.6%,109 ± 9.9%,1.09 ± 0.23%,0.237 ± 0.14%,1.22%,0.237 ± 0.21%

# Source: the supplement of paper PMC11628255, “Interference of metal ions on the bioluminescent signal of firefly, Renilla, and NanoLuc luciferases in high-throughput screening assays” (Frontiers in Chemistry, 2024)
